# Results as given in PubChem BioAssay (NCATS).
# Values without a mark were called inactive. Inconclusive results are not listed. Where a call stands in place of a potency, no number is given. Activity calls are given as the source filed them. Unless noted, calls follow the shape of the dose curve; as a rule, active = well fitted curve in the direction sought with a large enough effect; inconclusive = small, poorly fitted or top-dose-only effect, or another doubt; inactive = no such curve, though single readings can be large; an effect the other way counts as inactive or inconclusive.
# Assays:
# [1] = target: Lysosomal acid glucosylceramidase (Homo sapiens) (UniProt P04062); experiment: Glucocerebrosidase-p2 (AID 348; in the data active = potency below about 10 µM; also: potency is read from the fitted curve at half-maximal effect); details: purified GBA, blue fluorogenic substrate, 40 min
# Outline: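 Compounds titrated from 0.6 nM upwards against 0.2 nM enzyme in pH 5.9 citric acid/KH2PO4, taurocholate, tween-20; blue fluorogenic substrate 80 uM, 40 min room temperature, stopped and read Ex 365/Em 440 for AC50.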
# [2] = AP1 Signaling Pathway (AID 357; active = well fitted curve in either direction with a large enough effect, not every such curve was filed as active;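 also: ME-180 reporter cells stimulated with EGF at its EC50 level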); details: ME-180 AP-1-bla reporter, EGF-induced, beta-lactamase ratio, 5 h; at 7.69 µM (top of the series) unless noted
# Outline: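 Read-out was the 460nm/530nm emission ratio (excitation 405nm) after CCF4 loading for 2.5 hours at room temperature. Cells carried an AP-1-driven beta-lactamase reporter, were stimulated with EC50 EGF plus compound for 5 hours, and AC50 values came from titrations.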
# [3] = target: Cytochrome P450 1A2 (Homo sapiens) (UniProt P05177); experiment: p450-cyp1a2 (AID 410; calls by dose curve); details: recombinant CYP1A2, luciferin-ME demethylation, luminescence; series mostly up to 11.4 µM
# Outline: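 Human CYP1A2 (20nM) demethylated Luciferin-ME at its Km (100uM) in 100mM KPO4. After 10 min compound preincubation, NADPH regeneration ran the reaction 60 min at room temperature. Luciferin was read by luminescence, normalized to 57 uM furafylline.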
# [4] = NFAT Signaling Pathway (AID 444; active = well fitted curve in either direction with a large enough effect, not every such curve was filed as active;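 also: carbachol stimulus at about its EC50 of 1 µM final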); details: Jurkat NFAT-bla M1, carbachol, beta-lactamase ratio, 5 h; at 7.69 µM (top of the series) unless noted
# Outline: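 Read-out: CCF4 FRET ratio (460 nm/530 nm) after 1 h RT dye loading, used for %activity and AC50 from titration series. Cells: Jurkat NFAT-β-lactamase/M1 line, treated with compound plus 1 uM carbachol for 5 h, 37 °C.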
# [5] = Stat Signaling Pathway (AID 446; active = well fitted curve in either direction with a large enough effect, not every such curve was filed as active;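 also: ME-180 cervical cancer cells given 40 pM IL-6 alongside compound; SIE-controlled beta-lactamase reporter measured as 460/530 nm FRET emission ratio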); details: ME-180 SIE beta-lactamase reporter, IL-6 stimulated, 5 h; at 7.69 µM (top of the series) unless noted
# Outline: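 ME-180 cells carrying a SIE-driven beta-lactamase reporter are stimulated with 40 pM IL-6 for 5 h at 37C in the presence of compound. The 460/530 nm FRET substrate ratio is read after 2.5 h at RT. Data are normalised to 300 pM IL-6 and to 125 nM JAK inhibitor controls.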
# [6] = target: Glucocorticoid receptor (Homo sapiens) (UniProt P04150); experiment: GR-GFP Redistribution (AID 450;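 active = compounds whose dose series gives a full or clear partial fitted curve of increased nuclear translocation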; also: potency is read from the fitted curve at half-maximal effect); details: U2OS GR-GFP nuclear translocation, laser cytometry, 2 h
# [7] = target: Mitogen-activated protein kinase 10 (Mus musculus) (UniProt Q61831); experiment: JNK3 AlphaScreen Assay (AID 530; active = well fitted curve in either direction with a large enough effect, not every such curve was filed as active;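 also: kinase came from lysate of stimulated human HepG2 cells; signal reports phosphorylation of biotinylated GST-cJun 1-79 at Ser73 with 10 µM ATP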); details: JNK3 lysate, c-Jun phosphorylation; series mostly up to 57.1 µM
# Outline: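 Room-temperature AlphaScreen kinase assay; pre-activated HepG2 lysate as JNK3 source, biotin-GST-cJun(1-79) substrate, 10 uM ATP, compound 15 min preincubation.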
# [8] = target: 3',5'-cyclic-AMP phosphodiesterase 4B (Homo sapiens) (UniProt Q07343); experiment: qHTS Assay for Inhibitors of PDE-IV (AID 607; active = well fitted activation curve with a large enough effect in the main read-out, with a control signal flat, not every such curve was filed as active); details: HEK293 ACTOne CNG channel cells, membrane potential fluorescence; series mostly up to 22.9 µM
# Outline: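 HEK293 ACTOne cells with CNG channel (1000/well), endogenous PDE4; membrane potential dye, compounds up to 22.9 uM final. Fluorescence Ex 535/Em 590; RO 20-1724 (100 uM final) as reference.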
# [9] = target: Cytochrome P450 2C19 (Homo sapiens) (UniProt P33261); experiment: qHTS Assay for Inhibitors and Substrates of Cytochrome P450 2C19 (AID 899); details: recombinant CYP2C19, luciferin-H EGE luminescence; series mostly up to 11.4 µM; also: nearly all actives have a fitted effect of over 60% in size
# Outline: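 Reactions contain 5nM enzyme, 10uM Luciferin-H EGE (KM) and 50mM KPO4; compound preincubates 10 min at 37C, NADPH regeneration starts turnover for 60 min. Luminescence after detection reagent gives activity.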
# [10] = target: ATP-dependent 6-phosphofructokinase (Trypanosoma brucei brucei) (UniProt O15648); experiment: qHTS Assay to Find Inhibitors of T. brucei phosphofructokinase: hit validation (AID 492961);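 also: luminescence reports ADP formed as PFK phosphorylates fructose-6-phosphate with ATP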; details: T. brucei PFK, ADP-Glo luminescence; series mostly up to 51.4 µM
# Outline: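 Measures ADP output of PFK (1.25 nM) at 0.1 mM ATP, 0.5 mM F6P, pH 8.0 TEA buffer with 5 mM MgCl2. No-enzyme wells define full inhibition; uninhibited enzyme wells define zero.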
# [11] = target: Ubiquitin carboxyl-terminal hydrolase 1 (Homo sapiens) (UniProt O94782); experiment: Inhibitors of USP1/UAF1: Pilot qHTS (AID 504865); details: purified USP1/UAF1, Ub-rhodamine cleavage fluorescence; series mostly up to 114 µM;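 also: rhodamine fluorescence freed from ubiquitin-rhodamine substrate followed over time; top concentration of the series differs between compounds; nearly all actives have a fitted effect of over 35% in size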
# Outline: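 Kinetic fluorescence assay: 1nM USP1/UAF1, 15 min compound preincubation, then 150nM Ub-Rho; 480/540 nm.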
# [12] = target: Luciferin 4-monooxygenase (Photinus pyralis) (UniProt P08659); experiment: Biochemical firefly luciferase enzyme assay for NPC (AID 624030);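 also: purified P. pyralis luciferase at 10 nM with luciferin and ATP substrate; nearly all actives have a fitted effect of over 70% in size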; details: purified P. pyralis luciferase, luminescence, 5 min; series mostly up to 58.6 µM
# Outline: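 Direct inhibition of firefly luciferase enzyme (10 nM final, 50 mM Tris Acetate) assessed by luminescence within 5 minutes. Percent activity scaled between DMSO and PTC124 positive control, with concentration-effect curves classified by fit quality and response.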
# [13] = S16 Schwann cell viability assay (CellTiter-Glo assay) (AID 624031); details: S16 rat Schwann cells viability, 24 h; series mostly up to 57.5 µM;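 also: native untransfected S16 rat Schwann cells; nearly all actives have a fitted effect of over 70% in size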
# Outline: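 Counter-screen for cytotoxicity: parental S16 rat Schwann cells lacking the PMP22 reporters, treated 24 h with compound, viability from cellular ATP by CellTiter-Glo luminescence, normalized to DMSO (0%) and no-cell wells.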
# [14] = S16 Schwann cell PMP22 intronic element firefly luciferase assay (AID 624032); details: S16 rat Schwann cells, PMP22 element FLuc, 24 h; series mostly up to 57.5 µM; also: nearly all actives have a fitted effect of over 30% in size
# Outline: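 Luciferase reporter of PMP22 intronic-element expression in stably transfected S16 rat Schwann cells, read by ONE-Glo luminescence after 24 h compound exposure at 37 C. Activity scaled between DMSO (0%) and positive-control PTC124; concentration-effect curves quality-classified.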
# [15] = S16 Schwann cell PMP22 intronic element beta-lactamase assay (AID 624044; calls by dose curve; also: nearly all actives have a fitted effect of over 15% in size); details: S16 rat Schwann cells, PMP22 element beta-lactamase FRET, 24 h; series mostly up to 38.3 µM
# Outline: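 Rat S16 Schwann cells with beta-Lac driven by a PMP22 intronic element, compound-treated 24 h at 37 °C. LiveBLAzer FRET B/G read: 460 nm normalized to potassium clavulanate vs DMSO; 535 nm FRET as viability; concentration-effect curves classified.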
# 3D7 = experiment: qHTS profiling for inhibitors of Plasmodium falciparum proliferation (AID 504749); also: nearly all actives have a fitted effect of over 60% in size; details: P. falciparum in erythrocytes, SYBR Green DNA, 72 h; series mostly up to 28.7 µM
# Outline: (§1)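 Three-day growth assay of blood-stage parasites in erythrocytes (0.3% parasitemia, 2.5% hematocrit) at 37 C, 5% CO2, quantified by SYBR Green DNA staining after overnight detergent lysis.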
# 7G8 = experiment: as above; details: P. falciparum in erythrocytes, SYBR Green DNA, 72 h; series mostly up to 28.7 µM
# Outline: as §1
# AA1029 = experiment: as above; details: P. falciparum in erythrocytes, SYBR Green DNA, 72 h; series mostly up to 28.7 µM
# Outline: as §1
# AS120 = experiment: as above; details: P. falciparum in erythrocytes, SYBR Green DNA, 72 h; series mostly up to 28.7 µM
# Outline: as §1
# ATS189 = experiment: as above; details: P. falciparum in erythrocytes, SYBR Green DNA, 72 h; series mostly up to 28.7 µM
# Outline: as §1
# ATS95 = experiment: as above; details: P. falciparum in erythrocytes, SYBR Green DNA, 72 h; series mostly up to 28.7 µM
# Outline: as §1
# C2A = experiment: as above; details: P. falciparum in erythrocytes, SYBR Green DNA, 72 h; series mostly up to 28.7 µM
# Outline: as §1
# CP185 = experiment: as above; details: P. falciparum in erythrocytes, SYBR Green DNA, 72 h; series mostly up to 28.7 µM
# Outline: as §1
# CP191 = experiment: as above; details: P. falciparum in erythrocytes, SYBR Green DNA, 72 h; series mostly up to 28.7 µM
# Outline: as §1
# CP192 = experiment: as above; details: P. falciparum in erythrocytes, SYBR Green DNA, 72 h; series mostly up to 28.7 µM
# Outline: as §1
# CP194 = experiment: as above; details: P. falciparum in erythrocytes, SYBR Green DNA, 72 h; series mostly up to 28.7 µM
# Outline: as §1
# CP201 = experiment: as above; details: P. falciparum in erythrocytes, SYBR Green DNA, 72 h; series mostly up to 28.7 µM
# Outline: as §1
# CP203 = experiment: as above; details: P. falciparum in erythrocytes, SYBR Green DNA, 72 h; series mostly up to 28.7 µM
# Outline: as §1
# CP211 = experiment: as above; details: P. falciparum in erythrocytes, SYBR Green DNA, 72 h; series mostly up to 28.7 µM
# Outline: as §1
# CP215 = experiment: as above; details: P. falciparum in erythrocytes, SYBR Green DNA, 72 h; series mostly up to 28.7 µM
# Outline: as §1
# CP217 = experiment: as above; details: P. falciparum in erythrocytes, SYBR Green DNA, 72 h; series mostly up to 28.7 µM
# Outline: as §1
# CP237 = experiment: as above; details: P. falciparum in erythrocytes, SYBR Green DNA, 72 h; series mostly up to 28.7 µM
# Outline: as §1
# CP238 = experiment: as above; details: P. falciparum in erythrocytes, SYBR Green DNA, 72 h; series mostly up to 28.7 µM
# Outline: as §1
# CP247 = experiment: as above; details: P. falciparum in erythrocytes, SYBR Green DNA, 72 h; series mostly up to 28.7 µM
# Outline: as §1
# CP250 = experiment: as above; details: P. falciparum in erythrocytes, SYBR Green DNA, 72 h; series mostly up to 28.7 µM
# Outline: as §1
# CP252 = experiment: as above; details: P. falciparum in erythrocytes, SYBR Green DNA, 72 h; series mostly up to 28.7 µM
# Outline: as §1
# CP256 = experiment: as above; details: P. falciparum in erythrocytes, SYBR Green DNA, 72 h; series mostly up to 28.7 µM
# Outline: as §1
# Ubiquitin carboxyl-terminal hydrolase 1 (Homo sapiens), sequence (O94782 whole entry, looked up): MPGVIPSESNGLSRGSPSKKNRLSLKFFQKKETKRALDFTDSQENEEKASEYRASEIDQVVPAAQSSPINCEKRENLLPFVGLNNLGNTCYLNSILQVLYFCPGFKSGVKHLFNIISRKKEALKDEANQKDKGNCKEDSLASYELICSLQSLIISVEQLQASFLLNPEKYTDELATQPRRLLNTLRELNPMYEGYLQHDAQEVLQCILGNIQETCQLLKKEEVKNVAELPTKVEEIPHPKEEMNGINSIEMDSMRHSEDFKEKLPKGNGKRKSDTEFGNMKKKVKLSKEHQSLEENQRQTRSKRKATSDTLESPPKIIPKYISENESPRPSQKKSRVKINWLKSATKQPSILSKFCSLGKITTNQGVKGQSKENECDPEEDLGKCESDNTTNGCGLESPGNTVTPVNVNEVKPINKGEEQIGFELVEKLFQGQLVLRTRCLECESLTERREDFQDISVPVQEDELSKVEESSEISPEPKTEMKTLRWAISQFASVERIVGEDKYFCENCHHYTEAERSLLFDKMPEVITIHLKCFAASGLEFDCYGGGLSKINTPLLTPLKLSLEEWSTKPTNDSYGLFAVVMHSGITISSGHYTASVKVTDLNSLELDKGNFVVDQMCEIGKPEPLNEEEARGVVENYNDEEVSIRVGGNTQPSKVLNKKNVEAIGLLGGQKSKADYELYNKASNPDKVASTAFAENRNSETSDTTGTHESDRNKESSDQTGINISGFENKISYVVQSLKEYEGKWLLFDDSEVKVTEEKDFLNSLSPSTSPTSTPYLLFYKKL
# 3',5'-cyclic-AMP phosphodiesterase 4B (Homo sapiens), sequence (Q07343 whole entry, looked up): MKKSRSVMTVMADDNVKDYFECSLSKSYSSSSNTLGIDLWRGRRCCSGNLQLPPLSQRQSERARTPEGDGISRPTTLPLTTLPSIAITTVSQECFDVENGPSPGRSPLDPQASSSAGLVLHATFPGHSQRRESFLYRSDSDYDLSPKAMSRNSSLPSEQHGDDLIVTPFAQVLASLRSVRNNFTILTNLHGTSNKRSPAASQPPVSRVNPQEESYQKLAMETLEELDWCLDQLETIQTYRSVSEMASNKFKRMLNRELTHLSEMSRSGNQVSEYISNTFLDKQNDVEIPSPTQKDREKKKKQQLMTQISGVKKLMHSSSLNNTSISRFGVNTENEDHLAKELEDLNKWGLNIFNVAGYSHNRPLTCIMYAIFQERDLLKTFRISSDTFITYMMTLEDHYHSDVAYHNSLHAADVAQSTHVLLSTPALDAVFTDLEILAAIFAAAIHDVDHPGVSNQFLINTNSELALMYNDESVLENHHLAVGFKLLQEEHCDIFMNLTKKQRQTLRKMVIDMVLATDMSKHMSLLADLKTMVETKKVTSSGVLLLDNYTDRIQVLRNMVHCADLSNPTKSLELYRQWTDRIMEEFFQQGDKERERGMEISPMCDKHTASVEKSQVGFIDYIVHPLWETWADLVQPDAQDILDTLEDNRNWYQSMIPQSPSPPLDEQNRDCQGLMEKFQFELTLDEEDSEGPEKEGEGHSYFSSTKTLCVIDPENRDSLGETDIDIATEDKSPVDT
# Luciferin 4-monooxygenase (Photinus pyralis), sequence (P08659 whole entry, looked up): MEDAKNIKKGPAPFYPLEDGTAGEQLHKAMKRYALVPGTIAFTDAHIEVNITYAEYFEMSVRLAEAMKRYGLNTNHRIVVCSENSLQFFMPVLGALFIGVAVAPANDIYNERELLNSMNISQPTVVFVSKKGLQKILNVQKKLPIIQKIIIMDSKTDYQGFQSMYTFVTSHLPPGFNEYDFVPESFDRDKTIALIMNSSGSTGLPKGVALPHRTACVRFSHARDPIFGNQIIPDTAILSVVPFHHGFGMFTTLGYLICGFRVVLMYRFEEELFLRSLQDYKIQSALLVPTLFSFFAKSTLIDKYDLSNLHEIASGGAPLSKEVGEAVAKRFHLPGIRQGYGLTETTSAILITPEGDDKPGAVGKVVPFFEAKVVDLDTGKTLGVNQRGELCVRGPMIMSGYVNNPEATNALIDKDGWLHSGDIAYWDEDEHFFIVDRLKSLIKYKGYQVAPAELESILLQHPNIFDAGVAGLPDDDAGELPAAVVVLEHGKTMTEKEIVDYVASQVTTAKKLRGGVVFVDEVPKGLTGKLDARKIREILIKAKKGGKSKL
# Cytochrome P450 1A2 (Homo sapiens), sequence (P05177 whole entry, looked up): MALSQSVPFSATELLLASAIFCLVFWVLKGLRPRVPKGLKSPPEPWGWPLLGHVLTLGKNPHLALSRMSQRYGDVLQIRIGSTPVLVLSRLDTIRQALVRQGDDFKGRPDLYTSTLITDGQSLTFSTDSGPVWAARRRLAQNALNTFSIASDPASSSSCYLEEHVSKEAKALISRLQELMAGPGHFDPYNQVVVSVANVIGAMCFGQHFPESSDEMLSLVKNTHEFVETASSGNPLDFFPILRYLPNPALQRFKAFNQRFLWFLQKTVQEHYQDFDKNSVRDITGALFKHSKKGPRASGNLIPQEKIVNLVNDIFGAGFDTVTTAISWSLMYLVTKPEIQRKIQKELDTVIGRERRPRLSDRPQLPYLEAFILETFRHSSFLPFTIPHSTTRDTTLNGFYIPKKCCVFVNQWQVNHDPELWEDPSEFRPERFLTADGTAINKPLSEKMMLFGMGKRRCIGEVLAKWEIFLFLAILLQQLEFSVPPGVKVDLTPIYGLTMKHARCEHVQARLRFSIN
# Glucocorticoid receptor (Homo sapiens), sequence (P04150 whole entry, looked up): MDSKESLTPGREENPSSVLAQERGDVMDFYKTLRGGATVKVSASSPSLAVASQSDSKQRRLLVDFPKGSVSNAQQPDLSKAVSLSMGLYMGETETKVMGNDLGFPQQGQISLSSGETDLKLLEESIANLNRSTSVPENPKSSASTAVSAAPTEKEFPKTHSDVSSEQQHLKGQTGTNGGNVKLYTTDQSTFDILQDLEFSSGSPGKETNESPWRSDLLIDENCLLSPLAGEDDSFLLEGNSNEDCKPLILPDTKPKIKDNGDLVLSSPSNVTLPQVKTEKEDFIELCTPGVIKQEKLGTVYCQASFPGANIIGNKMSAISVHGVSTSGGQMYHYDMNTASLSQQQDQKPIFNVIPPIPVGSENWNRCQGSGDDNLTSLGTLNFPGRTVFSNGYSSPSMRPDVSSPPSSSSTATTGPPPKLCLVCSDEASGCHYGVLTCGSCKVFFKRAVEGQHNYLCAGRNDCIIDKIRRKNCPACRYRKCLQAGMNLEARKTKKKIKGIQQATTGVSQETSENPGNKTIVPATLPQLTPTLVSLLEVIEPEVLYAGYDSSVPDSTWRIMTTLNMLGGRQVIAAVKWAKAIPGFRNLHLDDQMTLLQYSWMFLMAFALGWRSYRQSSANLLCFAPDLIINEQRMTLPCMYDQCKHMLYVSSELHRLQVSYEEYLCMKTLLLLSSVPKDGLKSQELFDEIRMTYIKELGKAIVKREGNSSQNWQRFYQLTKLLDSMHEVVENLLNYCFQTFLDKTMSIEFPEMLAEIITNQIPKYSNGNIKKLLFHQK
# ATP-dependent 6-phosphofructokinase (Trypanosoma brucei brucei), sequence (O15648 whole entry, looked up): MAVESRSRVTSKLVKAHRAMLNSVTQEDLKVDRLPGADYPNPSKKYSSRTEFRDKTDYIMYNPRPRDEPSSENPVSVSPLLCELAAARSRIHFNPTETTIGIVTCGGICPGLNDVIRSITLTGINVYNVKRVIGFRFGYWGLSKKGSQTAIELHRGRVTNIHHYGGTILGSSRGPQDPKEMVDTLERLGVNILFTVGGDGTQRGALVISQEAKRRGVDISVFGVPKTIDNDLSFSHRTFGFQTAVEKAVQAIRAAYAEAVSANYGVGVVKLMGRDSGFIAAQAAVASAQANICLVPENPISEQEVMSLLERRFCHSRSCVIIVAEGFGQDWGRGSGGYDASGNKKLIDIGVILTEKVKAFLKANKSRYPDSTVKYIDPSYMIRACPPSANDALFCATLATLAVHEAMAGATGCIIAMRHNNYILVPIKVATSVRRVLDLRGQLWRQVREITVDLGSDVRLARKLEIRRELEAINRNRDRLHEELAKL
# Lysosomal acid glucosylceramidase (Homo sapiens), sequence (P04062 whole entry, looked up): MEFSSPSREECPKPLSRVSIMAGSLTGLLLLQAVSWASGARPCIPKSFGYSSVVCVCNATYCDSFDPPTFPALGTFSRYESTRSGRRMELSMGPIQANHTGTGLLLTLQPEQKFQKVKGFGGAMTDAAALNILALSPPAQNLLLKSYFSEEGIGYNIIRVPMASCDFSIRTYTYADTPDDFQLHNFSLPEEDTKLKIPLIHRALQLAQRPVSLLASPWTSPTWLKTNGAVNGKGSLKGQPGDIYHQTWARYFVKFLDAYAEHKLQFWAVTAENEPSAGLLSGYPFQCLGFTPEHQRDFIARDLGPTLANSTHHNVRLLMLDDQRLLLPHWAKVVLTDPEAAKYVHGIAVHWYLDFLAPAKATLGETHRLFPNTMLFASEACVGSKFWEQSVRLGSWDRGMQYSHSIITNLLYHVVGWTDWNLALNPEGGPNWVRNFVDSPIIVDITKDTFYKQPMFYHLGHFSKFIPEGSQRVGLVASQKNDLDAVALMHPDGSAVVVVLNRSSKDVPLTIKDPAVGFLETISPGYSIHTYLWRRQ
# Cytochrome P450 2C19 (Homo sapiens), sequence (P33261 whole entry, looked up): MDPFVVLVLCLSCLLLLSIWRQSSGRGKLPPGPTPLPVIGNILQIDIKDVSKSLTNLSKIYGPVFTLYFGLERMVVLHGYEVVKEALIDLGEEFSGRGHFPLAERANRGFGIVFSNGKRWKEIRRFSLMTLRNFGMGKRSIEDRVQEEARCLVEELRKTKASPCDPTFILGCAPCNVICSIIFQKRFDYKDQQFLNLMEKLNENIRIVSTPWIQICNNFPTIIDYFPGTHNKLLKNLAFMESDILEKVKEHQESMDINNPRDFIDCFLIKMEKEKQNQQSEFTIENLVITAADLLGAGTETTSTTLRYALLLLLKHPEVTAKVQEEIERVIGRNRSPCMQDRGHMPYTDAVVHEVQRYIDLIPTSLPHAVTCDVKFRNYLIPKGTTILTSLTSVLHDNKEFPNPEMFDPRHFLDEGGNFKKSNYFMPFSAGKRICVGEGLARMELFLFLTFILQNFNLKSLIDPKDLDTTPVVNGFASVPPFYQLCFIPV
compound,measurement,setting,value
C[N+]1([O-])[C@H]2CC[C@H]1CC(OC(=O)[C@@H](CO)c1ccccc1)C2 (some centres not stated),Potency,[1],> 11.4 µM
same,"activity change, negative = inhibition",[2],-0.292%
same,"activity change, negative = inhibition",[3],0.8% [at 2.29 µM]
same,"activity change, negative = inhibition",[4],-79.7% (active)
same,"activity, negative = inhibition",[5],-0.881%
same,Potency,[6],> 46 µM
same,"activity change, negative = inhibition",[7],1.19% [at 11.4 µM]
same,outcome,[8],inactive
same,Potency,[9],inactive
same,outcome,[10],inactive
same,Potency,[11],inactive
same,outcome,[12],inactive
same,outcome,[13],inactive
same,outcome,[14],inactive
same,outcome,[15],inactive
same,Potency,3D7,inactive
same,Potency,7G8,inactive
same,Potency,AA1029,inactive
same,Potency,AS120,inactive
same,Potency,ATS189,inactive
same,Potency,ATS95,inactive
same,Potency,C2A,inactive
same,Potency,CP185,inactive
same,Potency,CP191,inactive
same,Potency,CP192,inactive
same,Potency,CP194,inactive
same,Potency,CP201,inactive
same,Potency,CP203,inactive
same,Potency,CP211,inactive
same,Potency,CP215,inactive
same,Potency,CP217,inactive
same,Potency,CP237,inactive
same,Potency,CP238,inactive
same,Potency,CP247,inactive
same,Potency,CP250,inactive
same,Potency,CP252,inactive
same,Potency,CP256,inactive
